The text below walks through data of the supplement of paper PMC3334620.

The full ranking holds about 33,000 sequences; the median of “E-score (-0.5 to 0.5)” is about -0.013, and the highest 2% start at about 0.3. The list comes from a sample in which the highest values are over-represented; it also holds similar and randomly drawn sequences.

In the assay the target is T1, Msn1 (UniProt P22148).
T1 sequence: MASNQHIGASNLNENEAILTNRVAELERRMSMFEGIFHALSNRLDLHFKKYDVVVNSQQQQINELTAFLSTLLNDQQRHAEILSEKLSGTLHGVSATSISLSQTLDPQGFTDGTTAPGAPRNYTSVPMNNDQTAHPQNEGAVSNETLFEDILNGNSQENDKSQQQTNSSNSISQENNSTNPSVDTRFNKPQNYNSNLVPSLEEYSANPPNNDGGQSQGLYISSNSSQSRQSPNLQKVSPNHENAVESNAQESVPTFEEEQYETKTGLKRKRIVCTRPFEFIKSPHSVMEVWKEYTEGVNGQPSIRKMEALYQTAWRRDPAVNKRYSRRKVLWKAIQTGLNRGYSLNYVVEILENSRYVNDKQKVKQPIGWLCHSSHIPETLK
As to the kind of experiment: PBM E-score (8-mer binding enrichment) (E-score (-0.5 to 0.5)); higher = stronger / more preferred TF binding. The conditions noted are these: protein concentration: 200 nM; construct: GST-full length. The essentials:
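GST-tagged yeast TFs (full-length or DNA-binding domain) were made by PURExpress in vitro transcription/translation and applied at about 100-200 nM to universal all-10-mer Agilent arrays. The arrays were made double-stranded by primer extension, on fresh or once-stripped slides. Bound protein was detected with fluorescent anti-GST, and scans were normalised with masliner. Each ungapped eight-base word, pooled with its reverse complement, received an E-score (modified Wilcoxon-Mann-Whitney statistic) from the Universal PBM Analysis Suite.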
Turning to ATAGACCA, the “PBM E-score” value is -0.0849.
For CCCTGCTC the value was -0.172.
Next, CGCTAGGA: -0.0538.
Regarding ATCGTGCA, the “PBM E-score” value turned out to be 0.125.
For GTAGACAC, the “PBM E-score” value amounted to 0.0944.
For TACTAATA, the “PBM E-score” value is 0.0704.
In the case of ATTGTACA, the “PBM E-score” value is 0.242.
GAATGACC: the “PBM E-score” value came to 0.201.
ATAAGACA: the “PBM E-score” value was 0.264.
Turning to GCGCTAGC, the “PBM E-score” value is -0.0831.
With AAATGTTG, the “PBM E-score” value worked out at -0.0982.
In the case of ATTGTTTG, the “PBM E-score” value is 0.202.
As for TCTAGACA, the “PBM E-score” value was found to be 0.332.
On to GCATGTAC, for which the “PBM E-score” value is 0.291.
Turning to CGCGGTCC, the “PBM E-score” value was -0.0855.
On to GACATTGC, for which the “PBM E-score” value was 0.434.
On to AATCTGGT, for which the “PBM E-score” value is 0.0578.
For GTGAGAAA the value was 0.124.
With GAATTGTA, the “PBM E-score” value amounted to 0.151.
Regarding ATGTCACA, the “PBM E-score” value was 0.363.
Next, AAAGGACA: 0.445.
As to AACATGTA, the “PBM E-score” value is 0.186.
Turning to GCACATAA, the “PBM E-score” value was determined as -0.0366.
On to ATGCTCCC, for which the “PBM E-score” value came to -0.341.
Turning to GCACCTTA, the “PBM E-score” value was 0.00327.
Turning to ATGAGCAT, the “PBM E-score” value worked out at 0.017.
Next, GAGATCAC: -0.035; GATGGACC: 0.0221; GACAAGGA: 0.311.
On to CTGTCTGA, for which the “PBM E-score” value came out at 0.0827.
In the case of CCAAATGG, the “PBM E-score” value was 0.169.
On to GTGGACAA, for which the “PBM E-score” value was determined as 0.468.
In the case of CGGGTTGA, the “PBM E-score” value worked out at -0.255.
As for CCGACTGC, the “PBM E-score” value was -0.00611.
Regarding AAAAAATC, the “PBM E-score” value turned out to be 0.105.
For TCTGGACA, the “PBM E-score” value stood at 0.381.
For AGGTCTAC the value was -0.0162; for CCGTTGTC, 0.304.
Consider CAGGACCA, for which the “PBM E-score” value came out at -0.0434.
As for GCGTGTAC, the “PBM E-score” value stood at 0.203.
Next, AATGACAA: 0.29; GTGTCTAA: 0.192; TGTCTTAA: 0.375.
Consider ACAGACAA, for which the “PBM E-score” value was 0.44.
For the sequence ATGACGAA, the “PBM E-score” value is 0.0573.
For the sequence AAGGGACA, the “PBM E-score” value is 0.44.
Next, GAGTCTCA: 0.00041; CTGACAAA: 0.37.
Next, ATACAATA: 0.114; ACTAGGAG: -0.201.
With CGAGGACC, the “PBM E-score” value is -0.14.
Regarding ATAAAGCC, the “PBM E-score” value is -0.151.
Turning to GACAAGCC, the “PBM E-score” value was found to be 0.318.
TACGGACA: the “PBM E-score” value is 0.44.
On to CCTTGTAC, for which the “PBM E-score” value was 0.183.
Consider AGGTCCTG, for which the “PBM E-score” value was 0.0441.
Turning to CGCTAACC, the “PBM E-score” value is -0.084.
For the sequence ATGTCCTG, the “PBM E-score” value turned out to be 0.487.
CACGGACA: the “PBM E-score” value was found to be 0.455.
Consider CAGAAAGC, for which the “PBM E-score” value worked out at -0.0396.
In the case of ACTTATAC, the “PBM E-score” value is 0.0919.
For the sequence CTCACCCA, the “PBM E-score” value was found to be -0.0776.
Turning to GCCCGCTA, the “PBM E-score” value was -0.211.
For ATATTCCA the value was 0.212; for TAAGTTAA, -0.0568.
GCGATCAA: the “PBM E-score” value was found to be -0.0507.
AGCTCCTC: the “PBM E-score” value is -0.315.
Turning to CATAGACC, the “PBM E-score” value was -0.0541.
Next, AACATTCC: -0.0175; GACGTCCA: 0.207; GATTGTCC: 0.458.
Next, ATCAGGAG: -0.0236; ATCAGGAC: 0.307.
For the sequence AGTGGTCG, the “PBM E-score” value was -0.0675.
Turning to TGGGACAA, the “PBM E-score” value amounted to 0.471.
Next, AGTCCTAA: 0.297; AAGGTCGT: -0.0332; AAGGAGAT: -0.164.
For CACATTGC the value was 0.115; for ATGCGTGA, 0.167.
Next, CTATGGAC: 0.257.
CAGACAGA: the “PBM E-score” value turned out to be 0.0672.
For the sequence TATGAGAA, the “PBM E-score” value came to 0.0684.
Next, CTGGCCAA: -0.0295; CTTGTTAA: -0.0116.
As to AAGTCGGA, the “PBM E-score” value was 0.158.
For AATTGTGC the value was 0.0159.
On to CGAGACAG, for which the “PBM E-score” value was found to be -0.00132.
Consider AGTGAGGA, for which the “PBM E-score” value came out at -0.0425.
On to AGGCAAAA, for which the “PBM E-score” value came to 0.163.
As for ATGCTACC, the “PBM E-score” value is -0.126.
In the case of CCAGATTC, the “PBM E-score” value was -0.389.
Next, GACGTTAC: 0.0854.
For ATTAGGGA the value was 0.0137; for AGCATGCG, -0.0235; for AGACTTGC, -0.136.
As for CGATTTGA, the “PBM E-score” value is -0.163.
For ACTGGGCC, the “PBM E-score” value is -0.0731.
Regarding CGAATGTA, the “PBM E-score” value was -0.00301.
For AAAATTGT the value was 0.357; for GAGGGACC, -0.268.
As to ATGACAAT, the “PBM E-score” value is 0.365.
For CGATGACA the value was 0.314.
For the sequence CGCATGTC, the “PBM E-score” value came out at 0.426.
